Screens: PubChem, Sanford-Burnham Center for Chemical Genomics
CYP2C19 inh: blocks human cytochrome P450 2C19 | hit rate 21% among 96,000 | CYP2C19 Supersomes, luciferin-H EGE luminescence, 30 min | P33261 | inhibition, % at 5 µM;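 active = CYP2C19 inhibition above a set limit at 5 µM in the primary screen, cut at about 50% in these data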
PLAP activator: activators of human placental alkaline phosphatase; P05187; purified PLAP enzyme, luminescent substrate read-out; active compounds read high; activation fold at 20 µM; hit rate 1.2% among 96,000; in the data active = activation fold above about 2
Target sequence (P05187 whole entry, looked up): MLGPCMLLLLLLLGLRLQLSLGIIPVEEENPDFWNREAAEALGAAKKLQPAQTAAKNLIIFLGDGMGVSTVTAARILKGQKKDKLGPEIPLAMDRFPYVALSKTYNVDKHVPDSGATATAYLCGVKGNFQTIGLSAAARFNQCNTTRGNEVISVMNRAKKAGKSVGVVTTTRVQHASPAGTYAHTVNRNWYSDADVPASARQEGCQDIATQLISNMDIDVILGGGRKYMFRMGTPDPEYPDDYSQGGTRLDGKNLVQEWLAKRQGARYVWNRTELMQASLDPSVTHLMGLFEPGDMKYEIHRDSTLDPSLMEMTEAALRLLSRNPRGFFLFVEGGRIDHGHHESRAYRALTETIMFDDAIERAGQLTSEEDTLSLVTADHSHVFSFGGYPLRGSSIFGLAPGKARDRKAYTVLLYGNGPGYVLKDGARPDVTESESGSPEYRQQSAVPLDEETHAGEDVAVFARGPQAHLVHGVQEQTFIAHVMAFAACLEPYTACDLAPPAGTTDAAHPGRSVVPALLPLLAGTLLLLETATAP
CYP2C9 inh: blocks human cytochrome P450 2C9 | hit rate 20% among 96,000 | AID 777 | CYP2C9 Supersomes, luciferin-H conversion, luminescence | inhibition, % at 5 µM;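 active = blocking of liver enzyme CYP2C9 beyond about 50% at 5 µM, limit read from the data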
CYP2C19 activ: cytochrome P450 2C19 (human) activation; P33261; recombinant CYP2C19, luciferin-H EGE luminescence; active compounds read high; 0 = fully inhibited enzyme, 1 = untreated enzyme; 96,000 tested, under 10 active; activation factor at 5 µM;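 active = activation factor of at least 2 at 5 µM in the primary screen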
CYP2C9 act: CYP2C9 (human) activation | P11712 | recombinant CYP2C9, luciferin-H conversion, luminescence; active compounds read high; factor 1 = untreated enzyme, 0 = blocked | activation factor at 5 µM | hit rate 1.4% among 96,000;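 active = activation factor of 2 or more for CYP2C9 at a 5 µM dose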
Large screens that a line does not name were inactive. Shown are actives, neighbours in structure and some others; about 31% of the full set was active somewhere.

CC1=C(C(=O)OC(C)C)C(c2cccnc2)C2=C(CCCC2=O)N1 (stereo unspecified)	none
COc1cccc(-n2c(SCC(=O)NCCC3=CCCCC3)nc3n[nH]c(C)c3c2=N)c1	none
CC(C)(C)C1=C(C#N)C(c2ccc3c(c2)OCO3)C(C#N)=C(N)O1 (stereo unspecified)	CYP2C19 inh 88.6, CYP2C9 inh 89.7
C/C=C/c1ccc(OCCCCn2cncn2)c(OC)c1	CYP2C19 inh 75.2
COc1ccc2oc(C)c(C(=O)NN)c2c1	none
COc1ccc(NC(=O)CCCn2c(=S)[nH]c3ccccc3c2=O)cc1	CYP2C9 inh 59
CCN(CC)S(=O)(=O)c1ccc(C(=O)Nc2nnc(C(C)C)s2)cc1	none
CCCc1cc(C(=O)Nc2c(C)n(C)n(-c3ccccc3)c2=O)no1	none
Cn1c(=O)c2c(nc(Br)n2Cc2ccccc2Cl)n(C)c1=O	CYP2C19 inh 77
COc1ccc(OC)c(C(=O)COC(=O)c2ccc(C)o2)c1	CYP2C19 inh 92.6
CCN(CC)C(=O)C1CCCN(Cc2ccc(F)c(F)c2)C1 (stereo unspecified)	CYP2C19 inh 55
Cc1ccc(C)c(N(C)S(=O)(=O)c2cccc3nsnc23)c1	CYP2C9 act 2.3
N=c1sccn1CC(=O)NCCc1ccc(Cl)cc1Cl	none
Cc1cc(C)cc(NC(=O)C/C(N)=N/O)c1	none
C/C=C/c1ccc(OCCCNC2CCCC2)c(OC)c1	none
COC(=O)c1ccc(/C=N/OCC(=O)NC2CCCCCCC2)cc1	CYP2C9 inh 65
Cc1ccnc(NC(=O)CSc2cc(=O)n(C)c3ccccc23)c1	CYP2C19 activ 2.3, CYP2C9 act 3.1
COc1ccc(C(=O)Nn2c(SCC(=O)NCC3CCCO3)nc3ccccc3c2=O)cc1 (stereo unspecified)	CYP2C9 inh 60.0
CC1CCCN(C2=NC(=O)/C(=C/c3cn(-c4ccccc4)nc3-c3cccc(S(=O)(=O)N(C)C)c3)S2)C1 (stereo unspecified)	CYP2C9 inh 65
C=CCn1c(SCC(=O)Nc2sccc2C(N)=O)nc2ccc(Cl)cc2c1=O	none
COC(=O)c1ccc(C)c(NS(=O)(=O)c2ccc(NC(C)=O)cc2)c1	CYP2C19 inh 76, CYP2C9 inh 96
Cc1cc(=S)cc(C)n1CCCn1ccnc1	none
Cc1oc2c(c1C(=O)c1ccccc1)C(=O)C(=O)c1ccccc1-2	CYP2C19 inh 91.9, CYP2C9 inh 89.7
O=C1c2ccncc2C(=O)N1Cc1cccc(Cl)c1	none
COc1ccc(Cl)cc1NC(=O)CN(c1ccccc1)S(=O)(=O)N(C)C	CYP2C19 inh 81.1
COc1ccc(/C=N/n2cncn2)cc1CSc1ccccn1	CYP2C19 inh 83.0
Cc1ccc(N2CCN(C(=O)c3ccccc3F)CC2)c(C)c1	CYP2C19 inh 100, CYP2C9 inh 89
CCCC(=O)c1cc(F)c(N2CCOCC2)cc1C	CYP2C19 inh 53.4
Cn1c2ccccc2c2ncn(CCCN3CCOCC3)c(=O)c21	none
Cc1ccc(S(=O)(=O)NC2=C(N3CCN(c4ccccc4F)CC3)C(=O)c3ccccc3C2=O)cc1	CYP2C9 inh 61
O=C(CSc1nc2ccccc2c(=O)n1NC(=O)Cc1ccccc1)NCc1ccco1	CYP2C9 inh 88.1
CN(C)c1ccnc(-n2cccc2/C=N/OCc2ccc(F)cc2Cl)c1C#N	CYP2C19 inh 98.2, CYP2C9 inh 95.8
Cc1ccc(C)n1-c1ccc(N2CCOCC2)nc1	none
Cc1ccc(C(=O)N2CCOCC2)cc1Cl	none
CCOc1cccc(SCc2noc(C(=O)NCCOC)c2C(=O)O)c1	none
O=C(O)CC(Cc1ccccc1)c1ccc2c(c1)OCO2 (stereo unspecified)	none
CCCCC(=O)Nc1ccc(F)c(Cl)c1	none
C/C(=C\c1ccccc1)CN(C)CCN(C)C	none
COc1cc(C(=O)NCc2nnc(SCC(=O)N3CCc4ccccc43)o2)cc(OC)c1OC	CYP2C19 inh 63.6, CYP2C9 inh 78.7
COc1ccc(C(CNC(=O)c2cc(C)oc2C)N2CCOCC2)cc1 (stereo unspecified)	CYP2C19 inh 60
Cc1cc(Cl)c(S(=O)(=O)Nc2ccc3c(c2)OCCO3)cc1OCC(=O)NC1CCCCC1	none
Cn1nc(-c2ccc(C(=O)NCC3CCCO3)cc2)c2ccccc2c1=O (stereo unspecified)	none
O=S(=O)(NCCc1csc(-c2cccnc2)n1)c1ccc(Cl)s1	CYP2C19 inh 80, CYP2C9 inh 83
Cc1cccc(Oc2ccc(C(=O)NC3CCSC3=O)cn2)c1C (stereo unspecified)	none
C=CCC1CCCCC12NC(=O)NC2=O (stereo unspecified)	none
CCOC(=O)c1c(C)[nH]c(C(=O)OCC(=O)N2CC(C)OC(C)C2)c1C (stereo unspecified)	none
CC(=O)N1c2ccc(S(=O)(=O)CCC(=O)O)cc2CC1C (stereo unspecified)	none
